Experimental data taken from PubChem BioAssay (NCI).
The panel holds about 79,000 compounds, 15% with a hit somewhere; the sample as a whole holds those more often. A number with no mark means an inactive call. Active and inactive are the calls of the source. Cut-off read from the data, not from the text of the source: active = growth inhibition above about 70%; inactive = the rest.

Key:
[1] = NCI Yeast Anticancer Drug Screen. Data for the rad50 strain (AID 155);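 note: 0% = growth of vehicle-only cultures of the same strain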; conditions: S. cerevisiae rad50 strain growth inhibition, active compounds read high
Summary of the method: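 Growth of the mutant yeast was measured after compound exposure and referenced to vehicle-treated cultures.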

[2] = NCI Yeast Anticancer Drug Screen. Data for the mec2-1 strain (AID 157); conditions: S. cerevisiae mec2-1 strain, active compounds read high
Summary of the method: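 Cells of the genetically defined mec2-1 yeast strain are incubated with test compound. Inhibition of growth is calculated against vehicle-treated controls.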

[3] = NCI Yeast Anticancer Drug Screen. Data for the sgs1 mgt1 strain (AID 161);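 note: 0% = growth of cultures given vehicle only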; conditions: S. cerevisiae sgs1 mgt1 strain, active compounds read high
Summary of the method: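 Test agents were incubated with a DNA-repair-mutant yeast strain. Growth was then read and compared against vehicle-treated controls.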

[4] = NCI Yeast Anticancer Drug Screen. Data for the cln2 rad14 strain (AID 165);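 note: 0% = growth equal to vehicle treated cultures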; conditions: S. cerevisiae cln2 rad14 strain, active compounds read high
Summary of the method: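 The screen exposed genetically defined yeast (cln2 rad14) to test compounds and scored growth inhibition relative to vehicle-treated controls.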

[5] = NCI Yeast Anticancer Drug Screen. Data for the bub3 strain (AID 167); conditions: S. cerevisiae bub3 mutant strain, active compounds read high
Summary of the method: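 Whole-cell yeast assay. The mutant strain was incubated with compounds, and growth inhibition was determined by comparison with vehicle-treated cells.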

[6] = NCI Yeast Anticancer Drug Screen. Data for the mlh1 rad18 strain (AID 175); conditions: S. cerevisiae mlh1 rad18 strain growth inhibition, active compounds read high
Summary of the method: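 Compound-treated yeast growth, normalised to vehicle controls. Strain bears defined DNA repair mutations.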

[7] = at 5.0 µM (retest, dose inferred, filed as 0.5)
[8] = at 50.0 µM (retest, dose inferred, filed as 5.0)

## Cc1ccc(NC(=O)CCc2nnc(N)n2N)cc1
[1]; [7]
  growth inhibition: -2%
[1]; [8]
  growth inhibition: -5%
[1]; at 50.0 µM
  growth inhibition: -3.55%
[2]; [7]
  growth inhibition: -1%
[2]; [8]
  growth inhibition: 4%
[2]; at 50.0 µM
  growth inhibition: 96.5% (active)
[3]; [7]
  growth inhibition: -6%
[3]; [8]
  growth inhibition: 0%
[3]; at 50.0 µM
  growth inhibition: 97.5% (active)
[4]; [7]
  growth inhibition: 0%
[4]; [8]
  growth inhibition: 5%
[4]; at 50.0 µM
  growth inhibition: 93.2% (active)
[5]; [7]
  growth inhibition: 4%
[5]; [8]
  growth inhibition: 7%
[5]; at 50.0 µM
  growth inhibition: 95% (active)
[6]; [7]
  growth inhibition: -4%
[6]; [8]
  growth inhibition: -1%
[6]; at 50.0 µM
  growth inhibition: 97.2% (active)

## CC(=O)c1cccc(NC(=O)C(=O)NNc2n[nH]c(=S)n2N)c1
[1]; [7]
  growth inhibition: 16%
[1]; [8]
  growth inhibition: 95% (active)
[1]; at 50.0 µM
  growth inhibition: 89.4% (active)
[2]; [7]
  growth inhibition: -20%
[2]; [8]
  growth inhibition: 94% (active)
[2]; at 50.0 µM
  growth inhibition: 94.1% (active)
[3]; [7]
  growth inhibition: 6%
[3]; [8]
  growth inhibition: 90% (active)
[3]; at 50.0 µM
  growth inhibition: 92.9% (active)
[4]; [7]
  growth inhibition: 19%
[4]; [8]
  growth inhibition: 77% (active)
[4]; at 50.0 µM
  growth inhibition: 92.4% (active)
[5]; [7]
  growth inhibition: -19%
[5]; [8]
  growth inhibition: 95% (active)
[5]; at 50.0 µM
  growth inhibition: 92.8% (active)
[6]; [7]
  growth inhibition: 19%
[6]; [8]
  growth inhibition: 94% (active)
[6]; at 50.0 µM
  growth inhibition: 91.1% (active)

## COc1ccc(C2COc3cc(O)c(O)cc3C2)cc1OC (stereo not given)
[1]; [7]
  growth inhibition: -10%
[1]; [8]
  growth inhibition: 60%
[1]; at 50.0 µM
  growth inhibition: 61.4%
[2]; [7]
  growth inhibition: 14%
[2]; [8]
  growth inhibition: 81% (active)
[2]; at 50.0 µM
  growth inhibition: 72.2% (active)
[3]; [7]
  growth inhibition: 7%
[3]; [8]
  growth inhibition: 69%
[3]; at 50.0 µM
  growth inhibition: 43.3%
[4]; [7]
  growth inhibition: -6%
[4]; [8]
  growth inhibition: 2%
[4]; at 50.0 µM
  growth inhibition: 51.5%
[5]; [7]
  growth inhibition: -14%
[5]; [8]
  growth inhibition: 60%
[5]; at 50.0 µM
  growth inhibition: 29.6%
[6]; [7]
  growth inhibition: 1%
[6]; [8]
  growth inhibition: 90% (active)
[6]; at 50.0 µM
  growth inhibition: 88% (active)

## CC1=C(C(=O)NCc2ccccc2)C(c2ccccc2O)C(C(=O)NCc2ccccc2)=C(C)N1
[1]; [7]
  growth inhibition: 27%
[1]; [8]
  growth inhibition: 27%
[1]; at 50.0 µM
  growth inhibition: 87.3% (active)
[2]; [7]
  growth inhibition: 17%
[2]; [8]
  growth inhibition: 17%
[2]; at 50.0 µM
  growth inhibition: 85% (active)
[3]; [7]
  growth inhibition: 17%
[3]; [8]
  growth inhibition: 17%
[3]; at 50.0 µM
  growth inhibition: 79.7% (active)
[4]; [7]
  growth inhibition: 13%
[4]; [8]
  growth inhibition: 13%
[4]; at 50.0 µM
  growth inhibition: 71.4% (active)
[5]; [7]
  growth inhibition: 7%
[5]; [8]
  growth inhibition: 7%
[5]; at 50.0 µM
  growth inhibition: 86.4% (active)
[6]; [7]
  growth inhibition: 15%
[6]; [8]
  growth inhibition: 15%
[6]; at 50.0 µM
  growth inhibition: 78.2% (active)

## O=C(O)NCc1ccccc1 (tested in a mixture with another compound)
[1]; [7]
  growth inhibition: 11%
[1]; [8]
  growth inhibition: 94% (active)
[1]; at 50.0 µM
  growth inhibition: 94% (active)
[2]; [7]
  growth inhibition: -12%
[2]; [8]
  growth inhibition: 40%
[2]; at 50.0 µM
  growth inhibition: 14.8%
[3]; [7]
  growth inhibition: -5%
[3]; [8]
  growth inhibition: 74% (active)
[3]; at 50.0 µM
  growth inhibition: 36.1%
[4]; [7]
  growth inhibition: 5%
[4]; [8]
  growth inhibition: 98% (active)
[4]; at 50.0 µM
  growth inhibition: 60%
[5]; [7]
  growth inhibition: 23%
[5]; [8]
  growth inhibition: 98% (active)
[5]; at 50.0 µM
  growth inhibition: 87.5% (active)
[6]; [7]
  growth inhibition: 3%
[6]; [8]
  growth inhibition: 80% (active)
[6]; at 50.0 µM
  growth inhibition: 88% (active)

## O=C1/C(=N/N=C(c2ccccc2)c2ccccc2)c2ccccc2-c2ccccc21
[1]; [7]
  growth inhibition: 7%
[1]; [8]
  growth inhibition: 65%
[1]; at 50.0 µM
  growth inhibition: 60.9%
[2]; [7]
  growth inhibition: 1%
[2]; [8]
  growth inhibition: 14%
[2]; at 50.0 µM
  growth inhibition: 0.45%
[3]; [7]
  growth inhibition: -1%
[3]; [8]
  growth inhibition: 23%
[3]; at 50.0 µM
  growth inhibition: -2.6%
[4]; [7]
  growth inhibition: 2%
[4]; [8]
  growth inhibition: -5%
[4]; at 50.0 µM
  growth inhibition: 0.15%
[5]; [7]
  growth inhibition: 7%
[5]; [8]
  growth inhibition: 27%
[5]; at 50.0 µM
  growth inhibition: 8.5%
[6]; [7]
  growth inhibition: 7%
[6]; [8]
  growth inhibition: 44%
[6]; at 50.0 µM
  growth inhibition: 72.3% (active)

## C=CCSc1nc2ccccc2c(=O)n1Cc1ccco1
[1]; [7]
  growth inhibition: 50%
[1]; [8]
  growth inhibition: 59%
[1]; at 50.0 µM
  growth inhibition: -7.25%
[2]; [7]
  growth inhibition: 25%
[2]; [8]
  growth inhibition: 36%
[2]; at 50.0 µM
  growth inhibition: -12.2%
[3]; [7]
  growth inhibition: 33%
[3]; [8]
  growth inhibition: 59%
[3]; at 50.0 µM
  growth inhibition: 22.4%
[4]; [7]
  growth inhibition: 27%
[4]; [8]
  growth inhibition: 26%
[4]; at 50.0 µM
  growth inhibition: -54.2%
[5]; [7]
  growth inhibition: 45%
[5]; [8]
  growth inhibition: 77% (active)
[5]; at 50.0 µM
  growth inhibition: 19.4%
[6]; [7]
  growth inhibition: 43%
[6]; [8]
  growth inhibition: 64%
[6]; at 50.0 µM
  growth inhibition: 46.5%

## Cc1ccc(C(=O)/C=C/c2ccccc2)cc1
[1]; [7]
  growth inhibition: 8%
[1]; [8]
  growth inhibition: 42%
[1]; at 50.0 µM
  growth inhibition: 52%
[2]; [7]
  growth inhibition: -6%
[2]; [8]
  growth inhibition: 14%
[2]; at 50.0 µM
  growth inhibition: 13.7%
[3]; [7]
  growth inhibition: 1%
[3]; [8]
  growth inhibition: 38%
[3]; at 50.0 µM
  growth inhibition: 36.6%
[4]; [7]
  growth inhibition: 0%
[4]; [8]
  growth inhibition: -22%
[4]; at 50.0 µM
  growth inhibition: -22%
[5]; [7]
  growth inhibition: 6%
[5]; [8]
  growth inhibition: 19%
[5]; at 50.0 µM
  growth inhibition: 9.3%
[6]; [7]
  growth inhibition: 2%
[6]; [8]
  growth inhibition: 24%
[6]; at 50.0 µM
  growth inhibition: 82.1% (active)

## CC1(C)C(=O)N(CCCCCCN2C(=O)C(C)(C)c3ccccc32)c2ccccc21
[1]; [7]
  growth inhibition: 20%
[1]; [8]
  growth inhibition: 20%
[1]; at 50.0 µM
  growth inhibition: 79.5% (active)
[2]; [7]
  growth inhibition: 4%
[2]; [8]
  growth inhibition: 4%
[2]; at 50.0 µM
  growth inhibition: 78% (active)
[3]; [7]
  growth inhibition: 5%
[3]; [8]
  growth inhibition: 5%
[3]; at 50.0 µM
  growth inhibition: 81.5% (active)
[4]; [7]
  growth inhibition: -11%
[4]; [8]
  growth inhibition: -11%
[4]; at 50.0 µM
  growth inhibition: 83.5% (active)
[5]; [7]
  growth inhibition: 12%
[5]; [8]
  growth inhibition: 12%
[5]; at 50.0 µM
  growth inhibition: 73.2% (active)
[6]; [7]
  growth inhibition: 3%
[6]; [8]
  growth inhibition: 3%
[6]; at 50.0 µM
  growth inhibition: 78.5% (active)

## CCCCCCCCCCCCCCCCP(=O)([O-])OCC[N+](C)(C)C
[1]; [7]
  growth inhibition: -34%
[1]; [8]
  growth inhibition: 99% (active)
[1]; at 50.0 µM
  growth inhibition: 80.8% (active)
[2]; [7]
  growth inhibition: -32%
[2]; [8]
  growth inhibition: 99% (active)
[2]; at 50.0 µM
  growth inhibition: 87.3% (active)
[3]; [7]
  growth inhibition: 0%
[3]; [8]
  growth inhibition: 99% (active)
[3]; at 50.0 µM
  growth inhibition: 89.2% (active)
[4]; [7]
  growth inhibition: -27%
[4]; [8]
  growth inhibition: 99% (active)
[4]; at 50.0 µM
  growth inhibition: 89.5% (active)
[5]; [7]
  growth inhibition: -32%
[5]; [8]
  growth inhibition: 98% (active)
[5]; at 50.0 µM
  growth inhibition: 88.5% (active)
[6]; [7]
  growth inhibition: -26%
[6]; [8]
  growth inhibition: 98% (active)
[6]; at 50.0 µM
  growth inhibition: 91.5% (active)
